Sampled rows, rich in hits. Any-hit rate of the full collection: about 2.8%.
TROY signal inh: inhibitors of TROY-dependent NF-kB signaling; Q293 LMP1-TROYcd NF-kB luciferase reporter, 4 h; inhibition, % at 10 µM; 360,000 compounds, 0.98% hits; AID 1347056;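 active means compounds whose plate-normalised and pattern-corrected inhibition of the luciferase reporter signal at the single screening dose is 50% or more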
PAX8 reporter: lowers PAX8-driven luciferase in RMG-I cells | AID 652154 | 360,000 compounds, 1.2% hits | inhibition, % at 12.6 µM | RMG-I TPO-luciferase reporter, SteadyGlo, 24 h;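 active means mean replicate inhibition at least 60% with every replicate also reaching 60%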;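 further: luciferase light reporting Pax8 driven TPO promoter activity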
TWEAK-Fn14 inh: TWEAK-Fn14 signaling inhibition | 360,000 compounds, 2% hits | TWEAK-stimulated Fn14 reporter cells, luciferase luminescence, 8 h | inhibition, % at 10 µM; in the data active means inhibition above about 50%
EWS-Fli inh: blocks EWS/Fli oncoprotein-driven transcription. 350,000 compounds, 0.67% hits. A673 NR0B1-luciferase reporter, viability-normalised. AID 651661. inhibition, % at 12.6 µM;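 active means mean inhibition of at least 50% after viability correction, with every replicate also passing that limit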;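 further: firefly luciferase signal divided by Alamar Blue viability fluorescence both relative to DMSO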
LGR2 antag: blocks bursicon-induced cAMP signaling via Drosophila LGR2 | HEK293 LGR2, CRE-luciferase, bursicon-stimulated, 4 h | inhibition, % at 9.99 µM | 380,000 compounds, 0.35% hits;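 active means drop in luminescence signal, shown as inhibition above about 50% in the replicate tests, limit read from the data, passing the limit was not always enough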;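 further: agonist challenge used bursicon conditioned medium at about half maximal strength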
A number is an active result; 0 = inactive; - = no result shown; ! = repeats disagree.

SMILES	TROY signal inh	PAX8 reporter	TWEAK-Fn14 inh	EWS-Fli inh	LGR2 antag
CN(C)C(=O)c1c(NC(=O)c2ccco2)sc2c1CCCCC2	65	-	0	-	-
C[C@@H]1CCCCO[C@@H](CN(C)S(=O)(=O)c2cccs2)[C@H](C)CN([C@@H](C)CO)C(=O)c2cc(NC(=O)NC3CCCCC3)ccc2O1	-	0	-	0	0
CCCOc1cc(N(CC)CC)ccc1/C=C(/C#N)c1nc2ccc(C)cc2[nH]1	0	-	0	0	0
COc1ccc(/C=C2\SC(=S)N(CCCC(=O)Nc3cccc(C(=O)O)c3)C2=O)cc1OC	0	0	0	-	0
Cc1noc(C)c1NC(=O)Nc1ccc2c(c1)C(=O)N([C@H](C)CO)C[C@H](C)[C@H](CN(C)CC1CCCCC1)OCCCC[C@@H](C)O2	-	-	-	0	0
CC1(C)CC(Nc2ccc(Nc3ccccc3)cc2)CC(C)(C)N1	0	69	0	0	0
CC(C)CN=C(NS(=O)(=O)c1ccccc1)C(Cl)(Cl)Cl	51	100	99	0	94
OC1CCN(Cc2ccc3ccccc3c2)CC1	0	0	96.6	0	0
S=C(NC12CC3CC(CC(C3)C1)C2)N1CCOCC1	0	0	0	0	0
C[C@@H]1CCCCO[C@@H](CN(C)C(=O)Nc2ccc3c(c2)OCO3)[C@@H](C)CN([C@H](C)CO)C(=O)c2cc(NC(=O)c3ccncc3)ccc2O1	-	-	-	0	0
C=CCNc1nc(Nc2ccc(-c3nc4ccccc4o3)cc2)nc(N2CCOCC2)n1	58	-	53	0	0
COc1ccc([N+](=O)[O-])cc1NCc1c(F)cccc1F	0	0	59	0	0
C[C@@H]1CN([C@H](C)CO)C(=O)c2cc(NC(=O)Nc3ccc(F)cc3)ccc2O[C@@H](C)CCCCO[C@H]1CN(C)S(=O)(=O)c1ccc(F)cc1	-	86	-	0	0
CCCCCCCCCCn1c2c(c(=N)c3c1CCC3)CCC2	57	-	72	-	-
C[C@H]1CN([C@@H](C)CO)C(=O)c2cc(C3=CCCCC3)cnc2O[C@@H]1CN(C)C(=O)Nc1ccccc1	-	-	-	0	0
COc1cc(NC(=O)c2ccc([N+](=O)[O-])o2)ccc1NC(=O)c1ccco1	0	90	0	-	0
Oc1ccc(-c2csc(-c3cccnc3)n2)cc1O	0	0	0	0	0
C[C@@H]1CN([C@H](C)CO)C(=O)Cc2cc(NC(=O)Nc3ccc(F)cc3)ccc2O[C@@H]1CN(C)Cc1ccc(Cl)c(Cl)c1	-	109	-	0	0
O=C(Nc1cccc(S(=O)(=O)N2CCCCC2)c1)c1ccc([N+](=O)[O-])o1	0	76	0	0	0
COc1cc2oc(=O)cc(-c3ccc(-c4ccc(N(C)C)cc4)cc3)c2c(OC)c1OC	71	0	92	0	0
O=C(c1[nH]c(C(F)(F)F)nc1-c1ccccc1)N1CCN(c2ccccc2)CC1	0	0	0	65	0
CCN1CCC(O)(/C=C/c2ccc(C(C)C)cc2)C(C(=O)/C=C/c2ccc(C(C)C)cc2)C1 (stereo unspecified)	0	64	0	56	0
O=C(NC(Cc1c[nH]c2ccccc12)C(=O)N/N=C/c1ccc(Cl)cc1)c1cccs1 (stereo unspecified)	0	0	53	0	0
O=C1c2ccccc2C(=O)c2[nH]cnc21	0	0	0	0	0
O=C(O)CCC(=O)NNC(=O)CCCOc1ccc(Cl)cc1Cl	0	-	97.2	-	0
SMILES	TROY signal inh	PAX8 reporter	TWEAK-Fn14 inh	EWS-Fli inh	LGR2 antag
C[C@@H]1CN([C@H](C)CO)S(=O)(=O)c2ccc(Br)cc2O[C@H]1CN(C)C(=O)CN(C)C	-	-	-	0	0
CCOCCCNC(=O)C(NC(=O)c1ccc(NC(C)=O)cc1)c1ccc(C)cc1 (stereo unspecified)	0	0	0	0	0
O=C(N=c1nc2ccccn2s1)c1ccccc1	59	-	95	-	-
CNC(=O)C[C@@H]1CC[C@@H]2[C@H](COC[C@H](O)CN2C(=O)Nc2cccc(OC)c2)O1	-	0	-	0	0
Cc1ccc(-c2nc(-c3cccnc3)no2)cc1	0	-	0	-	-
Cn1c(=O)c(C(=O)Nc2ccccc2S(N)(=O)=O)c(O)c2ccccc21	0	0	0	0	0
CCCN(CCC)Cc1c(C(=O)N/N=C/C(C)=C\c2ccco2)nnn1-c1nonc1N	0	93	0	0	0
O=C(C[C@H]1CC[C@@H]2[C@H](COC[C@@H](O)CN2Cc2cc(F)ccc2F)O1)NCc1ccccc1	-	0	-	0	0
COc1ccc2c3c(n(C)c2c1)[C@H](CO)N(C(=O)Nc1ccc(F)cc1)CC31CCN(C(=O)c2ccc3c(c2)OCO3)CC1	-	77	-	0	0
CC(C)NC(=O)Nc1cccc2c1O[C@@H](CN(C)S(=O)(=O)c1ccc(F)cc1)[C@H](C)CN([C@H](C)CO)C2=O	-	0	-	0	0
O=C(Oc1cccc(Nc2ncnc3ccccc23)c1)c1cccnc1	0	0	0	0	-
O=C(C[C@H]1CC[C@@H]2[C@H](COC[C@@H](O)CN2C(=O)Nc2ccccc2)O1)NC1Cc2ccccc2C1	-	0	-	0	0
O=C(O)c1ccc(N/N=C/c2cccc3cccnc23)cc1	0	0	61	0	0
Cc1c(C(=O)NC(=S)Nc2ccccc2N2CCCC2)cccc1[N+](=O)[O-]	0	0	0	77	0
COc1ccc2nc(C)cc(Nc3ccc(N4CCOCC4)cc3)c2c1	0	-	0	-	-
CC(C)NC(=O)N(C)C[C@H]1Oc2ccc(NC(=O)Nc3cccc4ccccc34)cc2CC(=O)N([C@@H](C)CO)C[C@@H]1C	-	0	-	0	0
CCc1cc(-c2[nH]ncc2-c2ccc3c(c2)OCO3)c(O)cc1O	68	-	92	-	0
Cc1[nH]c(=S)[nH]c(=O)c1CCOc1ccccc1	0	-	0	-	-
COc1cc(C=CC(=O)c2ccccc2)cc(OC)c1OC	0	0	79	0	0
COc1ccc2c3c(n(C)c2c1)[C@H](CO)NCC31CCN(C(C)=O)CC1	-	-	-	0	0
COc1cc(/C=C2\CCC/C(=C\c3ccc(O)c(OC)c3)C2=O)ccc1O	0	0	85.1	77.1	0
CCCNC(=O)N1CC2(CCN(C(=O)COC)CC2)c2c(n(C)c3cc(OC)ccc23)[C@@H]1CO	-	-	-	0	0
COc1ccccc1S(=O)(=O)N1C[C@H](O)COC[C@H]2O[C@H](CC(=O)O)CC[C@@H]21	-	0	-	0	0

Assay outcomes from PubChem.
